pKd: −log10 of the molar value.
How the values were obtained:
DRAK1 = tested on: T1, DRAK1
T1 construct: gene STK17A

DMPK2 = tested on: T2, DMPK2
T2 construct: gene CDC42BPG

DCAMKL2 = tested on: T3, DCAMKL2
T3 construct: gene DCLK2

DCAMKL3 = tested on: T4, DCAMKL3
T4 construct: gene DCLK3

DRAK2 = tested on: T5, DRAK2
T5 construct: gene STK17B
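Note: kd values determined as follow-up on hits from a single-replicate KINOMEscan panel screen.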

COc1ccc(CSc2nnc(-c3ccc4nccn4c3)o2)cc1C(F)(F)F
pKd (CLK4): 6.89

COC(=O)C(NC(=O)NC1CCN(c2ccnc(Nc3ccc(F)cc3)n2)C1)c1ccccc1 (centres unmarked) [GSK1379712]
pKd (CSNK1D): < 5.00

Cc1ccc(NC(=O)Nc2ccccc2F)cc1-c1ccc(C(=O)Nc2ccncc2)cc1 [GSK1398477]
pKd (CSF1R): 5.59 | pKd (DDR1): 6.74

CNCc1ccc2nc(NC(=O)c3ccc(C(C)(C)C)cc3)cn2c1
pKd (CSNK1G3): < 5.00

COc1ccc(CSc2nnc(-c3ccc4c(c3)CCO4)o2)cc1
pKd (CLK4): 5.89

Cn1cncc1-c1cc2c(Nc3ccc(OCc4ccccc4)cc3)ncnc2cn1 [GW281179]
pKd (DRAK1): < 5.00 | pKd (EGFR): 8.00

Cc1nccc(-c2c(-c3ccc(F)cc3)ncn2CCCN2CCOCC2)n1.Cl [SB-282975]
pKd (CSNK1D): 7.12 | pKd (CSNK1E): 6.34 | pKd (DAPK2): < 5.00

CC(=O)c1c(C)c2cnc(Nc3ccc(N4CCNCC4)cn3)nc2n(C2CCCC2)c1=O
pKd (CSNK1E): < 5.00 | pKd (DMPK2): < 5.00

Cc1cccc2c(-c3ccncn3)c(-c3ccc(F)cc3)nn12 [GW515532]
pKd (CSNK1D): 5.92 | pKd (CSNK1E): 5.47 | pKd (CSNK1G3): < 5.00

CC(=O)c1c(C)c2cnc(Nc3ccn(C)n3)nc2n(C2CCCC2)c1=O
pKd (DCAMKL2): < 5.00

CNc1cc(-c2ccc3c(N)n[nH]c3c2)nc(N)n1 [GSK2224810]
pKd (CLK4): 6.85 | pKd (DRAK1): 7.05 | pKd (DYRK2): 7.48

c1ccc(-c2ccnc3[nH]ccc23)cc1 [SB-693578]
pKd (CSNK1G1): < 5.00

CC[C@@H]1CO[C@H](C(=O)Nc2ccccc2)CN1c1cc(-c2ccc3c(N)n[nH]c3c2)nc(NC)n1 [GSK2376236]
pKd (DCAMKL3): 6.24 | pKd (DRAK1): 6.66

Cn1cnc2c(N)ncnc21 [SKF-97623]
pKd (DAPK1): < 5.00

Cc1ccc(NC(=O)c2ccc(Cl)cc2)cc1-c1ccc(C(=O)Nc2ccncc2)cc1 [GSK1398467]
pKd (CSF1R): 6.06 | pKd (DDR1): 6.15 | pKd (EPHA3): < 5.00

CC(C)c1cc(-c2ccc3c(N)n[nH]c3c2)nc(N)n1 [GSK2250882]
pKd (DRAK1): 7.54

CNc1nc(-c2ccc3c(N)n[nH]c3c2)cc(N2C[C@@H](C(=O)Nc3ccccc3)CC[C@H]2C)n1 [GSK2298859]
pKd (DRAK1): 7.05 | pKd (DRAK2): 7.08

CS(=O)(=O)CCNCc1nc(-c2ccc3ncnc(Nc4ccc(OCc5ccccc5)c(Cl)c4)c3c2)cs1.Cl [GW582764]
pKd (DDR1): < 5.00

COc1ccc2cc(-c3nc(-c4ccccc4C(C)C)[nH]c3-c3ccncc3)ccc2c1 [SB-660566]
pKd (DDR1): 6.48

COc1cccc(NC(=O)Nc2ccc(C)c(-c3ccc(C(=O)Nc4ccncc4)cc3)c2)c1 [GSK1398474]
pKd (CSF1R): 5.48 | pKd (DDR1): 6.57

NS(=O)(=O)c1cccc(N/C=C2\C(=O)Nc3ccc(S(=O)(=O)Cc4c(Cl)cccc4Cl)cc32)c1 [GSK398099]
pKd (DAPK1): < 5.00

Cc1ccc(NC(=O)Nc2ccccc2)cc1-c1ccc(C(=O)Nc2ccncc2)cc1 [GSK1398471]
pKd (CSF1R): 5.48 | pKd (DDR1): 6.74

CCCCc1nn2ncccc2c1-c1ccnc(NC2CC2)n1 [GW684374]
pKd (CSNK1D): 6.32 | pKd (CSNK1E): 5.54

COc1ccc(Nc2nccc(N3CCC(NC(=O)C(C)c4ccc(Cl)cc4)CC3)n2)cc1 (centres unmarked) [GSK1379812]
pKd (DYRK1A): < 5.00

CCn1c(-c2c(N)noc2C)nc2cnccc21 [SB-737856]
pKd (DMPK2): < 5.00

CS(=O)(=O)Cc1ccc(Nc2nccc(-c3c(-c4cccc(NC(=O)C5CCCCC5)c4)nn4ncccc34)n2)cc1 [GSK350559]
pKd (DDR1): 7.64

Fc1ccc(-c2nc3n(c2-c2ccncc2)CCS3)cc1 [GI98581]
pKd (CSNK1A1): 6.59 | pKd (CSNK1D): 7.08 | pKd (CSNK1E): 6.74 | pKd (DMPK2): 5.92

Nc1nccc(-c2c(-c3ccc(F)cc3)ncn2C2CCN(Cc3ccccc3)CC2)n1 [SB-219980]
pKd (CSNK1A1): 7.39 | pKd (CSNK1D): 8.12 | pKd (CSNK1E): 7.62 | pKd (DDR1): 6.85

Fc1ccc(-c2nc[nH]c2-c2ccncc2)cc1 [SB-217360]
pKd (CSNK1A1): 7.06 | pKd (CSNK1D): 7.39 | pKd (CSNK1E): 6.85

COc1ccc(Nc2nccc(N3CCC(NC(=O)c4cc5ccccc5s4)C3)n2)cc1 (centres unmarked) [GSK1379738]
pKd (DDR1): < 5.00

O=C1NC(=O)C(c2ccc(Cl)cc2)=C1Nc1cccc(Cl)c1 [SB-317651]
pKd (CSNK1G3): < 5.00

Cc1ccc(NC(=O)Nc2ccc(Cl)c(C(F)(F)F)c2)cc1-c1ccc(C(=O)Nc2ccncc2)cc1 [GSK1398470]
pKd (DDR1): 6.92

COc1ccc(CSc2nnc(-c3ccc4ncsc4c3)o2)cc1C(F)(F)F
pKd (CLK4): 5.96

Cc1ccc(NC(=O)Nc2ccc(Cl)cc2)cc1-c1ccc(C(=O)Nc2ccncc2)cc1 [GSK1398472]
pKd (CSF1R): 5.17 | pKd (DDR1): 7.14

— article PMC5540273 (PLoS ONE, 2017)
